# Data taken from PubChem BioAssay (Tox21).
# “And” between values parts separate entries of the source, which are not always exact repeats. Equal entries are not always repeated. Results filed as inconclusive are left out. Where a call stands in place of a potency, no number is given. A structure can be active in one record and inactive in another. The source made the active and inactive calls. Unless noted, calls come from the whole dose curve; as a rule, active = well fitted curve in the direction sought with a large enough effect in the repeat runs; inconclusive = weak or mixed curves; inactive = no such curve, though single readings can be large; an effect the other way counts as inactive or inconclusive.
# Columns and labels:
# [1] = qHTS assay for small molecules that induce genotoxicity in human embryonic kidney cells expressing luciferase-tagged ATAD5 - cell viability (AID 651634; calls by dose curve; note: nearly all actives have a fitted effect of over 25% in size; note: potency is the fitted concentration of half-maximal effect)
# Outline: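 Cytotoxicity counterscreen in HEK293T cells bearing an ATAD5-luciferase reporter: live-cell protease activity measured by CellTiter-Fluor fluorescence after 15.5 hr compound exposure.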
# [2] = qHTS assay for small molecule disruptors of the mitochondrial membrane potential (AID 720635); note: potency is the fitted concentration of half-maximal effect
# Outline: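 HepG2 cells (2,000/well) attached overnight at 37C, then took compound for 1 hr at 37C, 5% CO2. Mito-MPS dye was added for 30 min; fluorescence was read at 490/535 nm (monomers) and 540/590 nm (aggregates).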
# [3] = qHTS assay to test for compound auto fluorescence at 590 nm (red) in HepG2 cells (AID 720674)
# Outline: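 Compound auto-fluorescence is scored relative to Rose Bengal sodium, measured at 540/590 nm in live HepG2 cultures after 1 hr compound contact (37 C, 5% CO2).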
# [4] = qHTS assay to test for compound auto fluorescence at 535 nm (green) in HepG2 cells (AID 720675)
# [5] = qHTS assay to test for compound auto fluorescence at 460 nm (blue) in HEK293 cells (AID 720678); note: potency is the fitted concentration of half-maximal effect
# Outline: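 Intrinsic compound fluorescence is recorded in live HEK293 cultures after overnight incubation at 37C, 5% CO2, using excitation 405 nm and emission 460 nm. Values are referenced to triamterene.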
# [6] = qHTS assay to test for compound auto fluorescence at 590 nm (red) in HEK293 cells (AID 720679)
# Outline: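 Red autofluorescence, HEK293 cells: 2,000 cells/well; attach 4-5 hr 37C; add 23 nL cpd or DMSO; incubate o/n 37C 5% CO2; read Ex540/Em590; Rose Bengal sodium reference.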
# [7] = qHTS assay for small molecule agonists of the p53 signaling pathway - cell viability (AID 651633; calls by dose curve; note: nearly all actives have a fitted effect of over 30% in size; note: potency is the fitted concentration of half-maximal effect)
# Outline: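 p53RE-bla cells, seeded at 4,000 per well and rested 5 h at 37 C/5% CO2, received compounds in DMSO for 16 h at 37 C. CellTiter-Glo was then added, and luminescence was read after 30 min at room temperature to gauge cytotoxicity.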
# [8] = qHTS assay for small molecule disruptors of the mitochondrial membrane potential - cell viability (AID 720634; calls by dose curve; note: nearly all actives have a fitted effect of over 20% in size; note: potency is the fitted concentration of half-maximal effect)
# Outline: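 After overnight attachment at 37 C, HepG2 cells received compound or DMSO vehicle for 1 hr. Viability is then taken from ATP-driven luminescence following a 30 min room-temperature CellTiter-Glo step.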
# Tags give direction and shape of the fitted curve or compound fluorescence and quenching.
Compound,Potency [1],Potency [2],outcome [3],outcome [4],Potency [5],outcome [6],Potency [7],Potency [8],"fluorescence, relative to Rose Bengal [3]","fluorescence, % of fluorescein control [4]","fluorescence, % of triamterene [5]","fluorescence, % of fluorescent control [6]"
Oc1cc(Cl)c(Cl)c(Cl)c1,inactive,2.31 µM (active),inactive,inactive,inactive,inactive,–,–,–,–,–,–
BrC(Br)C(Br)(Br)Br,inactive,–,inactive,inactive,inactive,inactive,inactive,inactive,–,–,–,–
CCCCCCCCCC[N+](C)(C)CCCCCCCCCC,–,8.41 µM (active) and 24.3 µM (active),inactive,inactive,inactive,inactive,26.6 µM (active) and 61.1 µM (active),26.6 µM (active) and inactive,–,–,–,–
N#C/C=C/C#N,–,–,–,inactive,inactive,inactive,inactive,inactive,–,–,–,–
Nc1ccc(Cc2ccc(N)c(Cl)c2)cc1Cl,inactive,59.1 µM (active),inactive,inactive,inactive,inactive,–,–,–,–,–,–
CCCCCCCCCCCCCCCCCCn1cc[n+](C)c1,inactive,9.63 µM (active),inactive,inactive,inactive,inactive,–,–,–,–,–,–
N#CC(Cl)Cl,inactive,–,inactive,inactive,inactive,inactive,inactive,inactive,–,–,–,–
C=CC(=O)OCCCCOC(=O)C=C,54.5 µM (active),inactive,inactive,inactive,inactive,inactive,–,inactive,–,–,–,–
CCCCN(CCCC)C(=S)[S-].CCCCN(CCCC)C(=S)[S-].[Zn+2],–,27.3 µM (active),–,inactive,inactive,inactive,9.44 µM (active) and 61.1 µM (active),inactive,–,–,–,–
C[C@H]1CC[C@@H]2[C@@H](C)[C@H]3[C@H](C[C@H]4[C@@H]5CC=C6CC(O[C@@H]7O[C@H](CO)[C@H](O)[C@H](O[C@@H]8O[C@H](CO)[C@@H](O)[C@H](O)[C@H]8O)[C@H]7O[C@H]7O[C@@H](C)[C@H](O)[C@@H](O)[C@H]7O)CC[C@]6(C)[C@H]5CC[C@]34C)N2C1 (stereo partly specified),26.6 µM (active) and 63.1 µM (active),18.8 µM (active) and 35.5 µM (active),–,inactive,inactive,inactive,–,18.8 µM (active) and 70.8 µM (active),–,–,–,–
CC(C)C1CCC(Cc2ccc(Cl)cc2)C1(O)Cn1cncn1 (stereo unspecified),53.9 µM (active),15.2 µM (active),inactive,inactive,inactive,inactive,–,–,–,–,–,–
CCOCCOC(C)=O,inactive,–,inactive,inactive,inactive,inactive,inactive,inactive,–,–,–,–
CC(C)(C)c1cc([N+](=O)[O-])cc(C(C)(C)C)c1O,13.7 µM (active),0.122 µM (active),–,inactive,inactive,inactive,48.6 µM (active),–,–,–,–,–
CN(C)c1ccc(N=Nc2ccccc2)cc1,68.7 µM (active),–,inactive,inactive,inactive,inactive,inactive,48.6 µM (active),–,–,–,–
O=c1[nH]c2ccccc2n1CCCN1CCC(n2c(=O)[nH]c3cc(Cl)ccc32)CC1,–,inactive,inactive,inactive,inactive,inactive,inactive,inactive,–,–,–,–
CCOCn1c(-c2ccc(Cl)cc2)c(C#N)c(Br)c1C(F)(F)F,–,0.0486 µM (active),inactive,inactive,inactive,inactive,30.6 µM (active),–,–,–,–,–
CN(C)C1CSSSC1,inactive,–,inactive,inactive,inactive,inactive,inactive,inactive,–,–,–,–
O=C(CCl)Nc1ccccc1,48.6 µM (active),–,inactive,inactive,inactive,inactive,–,inactive,–,–,–,–
CC(=O)[O-].[Tl+],–,–,inactive,inactive,inactive,inactive,43.5 µM (active),–,–,–,–,–

Compound,Potency [1],Potency [2],outcome [3],outcome [4],Potency [5],outcome [6],Potency [7],Potency [8],"fluorescence, relative to Rose Bengal [3]","fluorescence, % of fluorescein control [4]","fluorescence, % of triamterene [5]","fluorescence, % of fluorescent control [6]"
Cc1cc(C)c(C2=C(OC(=O)CC(C)(C)C)C3(CCCC3)OC2=O)c(C)c1,inactive,12.8 µM (active),–,inactive,inactive,inactive,inactive,–,–,–,–,–
CCCSP(=O)(OCC)SCCC,inactive,–,inactive,inactive,inactive,inactive,–,inactive,–,–,–,–
CCCCCCCCCCCCCCC(Br)C(=O)O (stereo unspecified),–,–,inactive,inactive,inactive,inactive,54.5 µM (active),inactive,–,–,–,–
O=C(O)C1C2CCC(O2)C1C(=O)O (stereo unspecified),inactive,–,inactive,inactive,inactive,inactive,inactive,–,–,–,–,–
[Cd+2].[Cl-].[Cl-],1.95 µM (active) and 1.22 µM (active),–,inactive,inactive,inactive,inactive,–,–,–,–,–,–
CC(=O)[O-].CC(=O)[O-].O.O.[Cd+2],0.214 µM (active),–,–,inactive,inactive,inactive,–,–,–,–,–,–
CCCOCC(=Nc1ccc(Cl)cc1C(F)(F)F)n1ccnc1,61.1 µM (active),6.11 µM (active),–,inactive,inactive,inactive,24.3 µM (active),30.6 µM (active),–,–,–,–
O=[N+]([O-])O.O=[N+]([O-])O.[Cd],1.22 µM (active),–,inactive,inactive,inactive,inactive,–,–,–,–,–,–
C[C@]12CC[C@H]3[C@@H](CCC4=CC(=O)CC[C@@]43C)[C@@H]1CC[C@@H]2O,inactive,–,inactive,inactive,inactive,inactive,inactive,inactive,–,–,–,–
O=c1[nH]c2ccccc2n1C1CCN(CCCC(c2ccc(F)cc2)c2ccc(F)cc2)CC1,29.8 µM (active) and 54.5 µM (active),–,–,inactive,inactive,inactive,23.7 µM (active) and 61.1 µM (active),–,–,–,–,–
Clc1ccc(CCC(Cn2ccnc2)Sc2c(Cl)cccc2Cl)cc1 (stereo unspecified),inactive,–,–,–,–,–,–,inactive,-0.283% [at 18.6 µM] (inactive),-0.0029% [at 18.6 µM] (inactive),0.0582% [at 18.6 µM] (inactive),0.0698% [at 18.6 µM] (inactive)
CCOP(=O)(NC(C)C)Oc1ccc(SC)c(C)c1 (stereo unspecified),–,–,inactive,inactive,inactive,inactive,–,–,–,–,–,–
CC(=O)[O-].CC(=O)[O-].[Hg+2],54.5 µM (active),–,inactive,inactive,inactive,inactive,1.93 µM (active),–,–,–,–,–
CC1(C)C(/C=C(\Cl)C(F)(F)F)C1C(=O)OC(C#N)c1cccc(Oc2ccccc2)c1 (stereo unspecified),inactive,34.9 µM (active),inactive,inactive,inactive,inactive,–,–,–,–,–,–
CCc1nn(C)c(C(=O)NCc2ccc(C(C)(C)C)cc2)c1Cl,inactive,15.4 µM (active),inactive,inactive,inactive,inactive,–,12.2 µM (active),–,–,–,–
CC1(C)CN=C(NN=C(/C=C/c2ccc(C(F)(F)F)cc2)/C=C/c2ccc(C(F)(F)F)cc2)NC1,48.6 µM (active),17.2 µM (active),inactive,inactive,inactive,inactive,27.3 µM (active),–,–,–,–,–
CC[C@H]1C[C@@H]2C[C@H]3c4[nH]c5ccc(OC)cc5c4CCN(C2)[C@@H]13,inactive,–,inactive,inactive,inactive,inactive,inactive,inactive,–,–,–,–
Oc1ccc2ccc3cccc4ccc1c2c34,inactive,2.73 µM (active),–,inactive,35.5 µM [fluorescent] (active),inactive,inactive,–,–,–,–,–
